Assay results reported in the supplement of paper PMC6555819.

Key:
Test in all cases: PBM binding z-score (relative to random genomic background probes); higher = stronger binding; sequences stand for … in GC…GCGATTGACAGCGTAGAATGAAGG
[1] = system: PPARg:RXRa DBDmut IVT, anti-RXR (DBD mutation: RXRa K156A/R161A, NR concentration 270 nM, RXRa partner concentration 90 nM)
How it was run: (§1)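 Ligand-free nuclear receptor dimers were applied to custom Agilent 4×180K protein-binding microarrays whose double-stranded probes carried direct-repeat seeds, single-nucleotide variants, half-site ablations and random human genomic background sequences in 34-nt variable regions. Incubation lasted 1 h. Binding z-scores were computed against the random background probes from regression-normalized fluorescence.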

[2] = system: PPARg:RXRa IVT, anti-PPARg (NR concentration 270 nM, RXRa partner concentration 90 nM)
How it was run: as §1

[3] = system: PPARg DBDmut:RXRa IVT, anti-PPARg (DBD mutation: PPARg1 K132A/R137A, NR concentration 270 nM, RXRa partner concentration 90 nM)
How it was run: as §1

[4] = system: PPARg DBDmut IVT, anti-PPARg (DBD mutation: PPARg1 K132A/R137A, NR concentration 270 nM)
How it was run: as §1

[5] = system: PPARg homodimer (NR concentration 180 nM)
How it was run: as §1

[6] = system: PXR:RXRa (NR concentration 270 nM, RXRa partner concentration 90 nM)
How it was run: as §1

[7] = system: PXR homodimer (NR concentration 270 nM)
How it was run: as §1

[8] = system: RARa:RXR (NR concentration 270 nM, RXRa partner concentration 90 nM)
How it was run: as §1

[9] = system: RARa homodimer (NR concentration 270 nM)
How it was run: as §1

[10] = system: RARb:RXRa (NR concentration 270 nM, RXRa partner concentration 90 nM)
How it was run: as §1

Sequence	PBM binding z-score [1]	PBM binding z-score [2]	PBM binding z-score [3]	PBM binding z-score [4]	PBM binding z-score [5]	PBM binding z-score [6]	PBM binding z-score [7]	PBM binding z-score [8]	PBM binding z-score [9]	PBM binding z-score [10]
CCTTACGGGTCACGAGGCTATAGCACGACGAGCG	3.61	4.78	0.556	-0.248	1.81	3.26	-0.243	4.45	0.264	4.23
TCTAGTTGGTCACGGAGGTAACACACGACGGGTA	2.14	2.58	0.811	0.805	0.896	0.407	0.258	0.834	0.81	1.8
ATACCAAGGTGATCGTGAGGTCGTTGTTACTAAC	0.34	1.36	0.414	0.123	1.05	2.84	1.29	2.11	0.23	1.3
TCTCGGAGGACACGAAAGGTCAGAGTTCGACATC	1.62	1.81	-0.309	-0.696	3.27	4.98	3	5.55	1.69	4.16
AATACCGGGTCATCGTAGGCCAGAGTACGCACAG	2.9	4.61	2.58	2.08	2.01	4.56	0.459	4.53	0.886	3.67
CATACAGGGTCAGCTAGGCCAGCGTAGGGACGGC	1.15	2.23	0.338	0.666	1.25	2.09	0.247	2.95	0.0243	4.03
ATCTCCAGGTAAAAGTTCAGTGAATCCCGAGGAT	0.0885	2.31	1.68	1.01	1.84	2.4	1.88	2.14	1.07	2.6
TCATATAGTTAAACAGGTGAAAGTCCGTAAGTTA	2.65	1.54	1.36	1.6	1.34	0.848	0.543	1.2	1.91	0.698
TCTAATAGTTGAAGGGCAACCGACGAGTCCGTTT	2.21	0.129	1.32	0.0205	0.705	0.839	0.503	0.712	-0.387	1.53
TGTGCTAGGTCAACGATGGTCAGCTAATCTGCTA	2.94	4.09	0.203	0.0393	1.1	1.4	-0.379	1.85	-0.241	4.15
GCATATAGTTAATACAAGGTGAAAGTCCGATTGT	0.418	0.597	0.14	1.15	0.564	0.322	0.372	0.691	0.956	0.235
AGAATGAGGTTATACGTGGATCAGGGAAGAAAGT	3.62	2.12	1.26	0.938	1.69	1.17	0.993	1.89	0.612	1.55
GCTGCTAGGTGAACTGATGGTCAGCTAAAGCTCG	3.85	2.6	-0.641	-1.06	-0.326	-0.0218	-0.684	0.388	-1.4	0.944
TCGGGTAGGTTAGTCGGGGCATTCAGCCAACATA	1.77	1.67	0.234	0.0537	0.765	0.737	0.967	0.254	0.816	1.21
ACTTTTAGTTGAGACGAGGGCAACCGATAGGTTG	0.771	0.663	1.4	1.16	0.208	1.33	0.341	1.59	0.167	1.24
CAAACTAGGTCACCGGAAGGTCAAAGGCCGCATG	8.46	8.84	4.26	3.71	5.53	5.83	1.1	7.5	1.75	5.35
GCTGCTAGGTCAGGTTTGTCAGCTAACGGGTACG	3.26	1.92	-0.625	-0.587	0.518	0.229	-0.27	0.51	-0.0516	2.95
TAGCCTAGGACAGATCGGGCCAGTATACGCTATA	-0.993	-0.151	-0.673	0.0562	-1.15	-0.732	-0.768	-0.695	-1.42	-0.928
TCTTGTAGATCAACAGGAGGTTAAGGAAGATCGA	1.4	0.448	1.51	0.495	0.156	0.485	-0.267	0.702	0.0704	0.516
AGTCAAAGTTCACTCGGTAACGTAAGATTCAGCT	0.841	2.9	1.02	1.36	2.4	4.21	2.5	3.1	1	4.76
TTACCAAGGTGAGCTTAGGTCGTTGATCCAACTC	1.61	1.67	-0.375	-0.536	-0.601	1.62	-0.264	0.665	-0.83	1.36
CCTTACGGGTCAAGGTTATAGCTCGGGTGGTACG	2.32	3.66	0.883	-0.415	1.91	3.16	0.16	3.72	0.652	4.12
TCGTATAGGTAAACAGGTGAAAGTCCGTAAGTTA	2.73	2.33	0.663	0.619	1.46	0.831	0.735	1.22	1.47	0.797
TCTCGGAGGACACGAAGGTCAGGGCTTTCCAGAG	1.37	0.884	-0.402	-1.18	1.07	1.89	0.452	2.52	-0.205	3.48
GCATAGAGGTAATACAAGGTGAAAGTCCGATTGT	1.06	1.35	0.658	0.616	0.00249	1.03	-0.217	1.18	0.413	0.751
